Screens (PubChem)
KB-3-1 tox: qHTS assay for MDR1-selective chemotherapeutics: Primary screen using the parental adenocarcinoma cell KB-3-1 | hit rate 1.4% among 400,000 | KB-3-1 viability, CellTiter-Glo ATP luminescence, 72 h | Potency, µM (highest dose often 46.1 µM), actives largely listed as cytotoxic; also: % is scaled to controls: 0 for no effect and ±100 for the full control effect; nearly all actives have a fitted effect of over 60% in size
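Here the drug-naive KB-3-1 line serves as comparator for MDR sub-line selectivity; cells received compound titrations, 72 h at 37 °C, then CellTiter-Glo readout.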
HepG2 viability: qHTS for Inhibitors of TGF-b: Cytotox Counterscreen | HepG2 CAGA-GFP viability, ATP luminescence, 18 h | Potency, µM (titrated, usually from 46.1 µM), inactives show top-dose activity change, negative = cytotoxicity, usual class: cytotoxic | hit rate 0.76% among 410,000
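HepG2 CAGA-GFP cells (1000/well, DMEM with 1% FBS) received compound, then TGF-beta at 500 pg/mL final, and were incubated 18 hours at 37 degrees C. Viability was read by CellTiter-Glo luminescence. Media-only wells were set as complete cell-killing and DMSO as no toxicity.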
ATXN2 expr inh: Primary qHTS for Inhibitors of ATXN expression. AID 1745845, 2022. Potency, µM (series often up to 57 µM), for the others: at the top dose activity change, negative = inhibition, most hits filed as inhibitors. hit rate 0.72% among 360,000. HEK-293 ATXN2-luciferase reporter, luminescence, 24 h; also: % is scaled to controls: 0 for no effect and ±100 for the full control effect; nearly all actives have a fitted effect of over 55% in size
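qHTS (up to 57 uM final) was run with 24 h compound exposure of reporter cells at 37 °C. Each well was multiplexed: SteadyGlo luminescence measured ATXN2-luciferase expression after a fluorogenic Gly-Phe-AFC viability readout (25 uM final).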
S2 tox: Viability Counterscreen for Primary qHTS for Inhibitors of ATXN expression; S2 cells (HEK-293 line with an ATXN2-luciferase reporter) viability, CellTiter-Fluor protease fluorescence, 24 h; Potency, µM (highest dose often 56.7 µM), hits mostly cytotoxic; hit rate 0.49% among 400,000; AID 651635, 2014; also: nearly all actives have a fitted effect of over 40% in size
TGFb inhibitor: qHTS for Inhibitors of TGF-b; Potency, µM (top dose mostly 46.1 µM), without a hit: at the highest dose activity, negative = inhibition, hits mostly inhibitors; hit rate 1.2% among 410,000; HepG2 CAGA-GFP TGF-b/SMAD3 reporter, GFP fluorescence, 18 h; TGF-beta stimulated, 500 pg/mL final; also: % is scaled to controls: 0 for no effect and ±100 for the full control effect; nearly all actives have a fitted effect of over 65% in size
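HEPG2 CAGA-GFP cells (1000/well, DMEM with 1% FBS) were pre-incubated 2 h at 37 degrees C, given compound by pin tool, then stimulated with TGF-beta at 500 pg/mL final for 18 h before per-cell GFP fluorescence imaging.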
KB-V1 MDR tox: qHTS assay for MDR1-selective chemotherapeutics: Primary screen using the drug-selected MDR subline cells KB-V1; Potency, µM (titrated, usually from 46.1 µM), most hits filed as cytotoxic; KB-V1 MDR cells viability, CellTiter-Glo, 72 h; hit rate 3.4% among 400,000; also: % is scaled to controls: 0 for no effect and ±100 for the full control effect; nearly all actives have a fitted effect of over 60% in size
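Cytotoxicity toward P-gp-expressing KB-V1 cells was determined as loss of CellTiter-Glo luminescence after 72 h at 37 degrees C. Compounds were tested in quantitative HTS format across a concentration range, with curves fitted to normalized data.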
* hit, by the source's call. In the library only some 5.9% were active in any assay of this set; here they are far more common. Calls follow the shape of the dose curve; as a rule, active = well fitted curve in the direction sought with a large enough effect; inconclusive = small, poorly fitted or top-dose-only effect, or another doubt; inactive = no such curve, though single readings can be large; an effect the other way counts as inactive or inconclusive. Potency is read from the fitted curve at half-maximal effect.

What do the screens show for `CC1(C)S[C@@H]2[C@H](NC(=O)[C@H](N)c3ccccc3)C(=O)N2[C@H]1C(=O)OCOC(=O)[C@@H]1N2C(=O)C[C@H]2S(=O)(=O)C1(C)C`?
S2 tox: inactive

How did Cc1ccc(S(=O)(=O)NC(N)=NCCc2ccc(Cl)cc2)cc1 do in these assays?
KB-3-1 tox: inactive; HepG2 viability: -2.0%; ATXN2 expr inh: -5.9%; S2 tox: inactive; TGFb inhibitor: 1.1%; KB-V1 MDR tox: 16.4µM*

Results for CCCCNCC1C(Oc2ccc(Cl)cc2)C(=O)N1c1ccccc1C (stereo not given) ?
KB-3-1 tox: inactive; HepG2 viability: 15.8µM*; ATXN2 expr inh: -21.6%; S2 tox: inactive; TGFb inhibitor: 14.1µM*; KB-V1 MDR tox: inactive

What do the screens show for `C[n+]1ccc(/C=C/c2ccc(C=S)cc2)c2ccccc21`?
KB-3-1 tox: inconclusive; HepG2 viability: -38.6%; TGFb inhibitor: 0.7%; KB-V1 MDR tox: inactive

What do the screens show for `CCCCCn1c(CN2CCN(C)CC2)nc2c1c(=O)n(C)c(=O)n2C`?
KB-3-1 tox: inactive; HepG2 viability: -16.4%; ATXN2 expr inh: -12.8%; S2 tox: inactive; TGFb inhibitor: 0.8%; KB-V1 MDR tox: inactive

Results for CCOC(=O)c1c(C)c(C(=O)NCc2ccc(OC)cc2)c(C)n1CC ?
KB-3-1 tox: inactive; HepG2 viability: -10.4%; ATXN2 expr inh: 2.1%; S2 tox: inactive; TGFb inhibitor: -10.5%; KB-V1 MDR tox: inactive

How did CC(C)C[C@H](NC(=O)c1[nH]cnc1C(=O)N[C@@H](Cc1ccccc1)C(=O)OC(C)(C)C)C(=O)OCc1ccccc1 do in these assays?
KB-3-1 tox: inactive; HepG2 viability: -6.4%; ATXN2 expr inh: -30.5%; S2 tox: inconclusive; TGFb inhibitor: inconclusive; KB-V1 MDR tox: inactive

Results for Cc1onc(-c2ccccc2Cl)c1C(=O)c1ccccc1 ?
KB-3-1 tox: inactive; HepG2 viability: 17.1%; ATXN2 expr inh: -1.7%; S2 tox: inactive; TGFb inhibitor: 4.3%; KB-V1 MDR tox: inactive

What do the screens show for `C=CC[N+]1([C@H]2C[C@H]3[C@@H]4CC[C@H]5C[C@H](O)[C@@H](N6CCOCC6)C[C@]5(C)[C@@H]4CC[C@]3(C)[C@H]2OC(C)=O)CCCC1`?
ATXN2 expr inh: 1.0%

What do the screens show for `Cc1ccc(Nc2nc(NCc3ccco3)c3ccccc3n2)cc1`?
KB-3-1 tox: inconclusive; HepG2 viability: -47.0%; ATXN2 expr inh: inconclusive; S2 tox: inactive; TGFb inhibitor: 11.2µM*; KB-V1 MDR tox: inconclusive

Results for Cc1ccc(NC(=O)c2ccc3c(c2)NC(=O)c2ccccc2S3)cc1 ?
KB-3-1 tox: 6.51µM*; HepG2 viability: -35.9%; ATXN2 expr inh: -38.9%; S2 tox: inconclusive; TGFb inhibitor: -1.2%; KB-V1 MDR tox: 9.2µM*

Results for CN1CC(=O)N(CC(=O)Nc2ccc(Cl)c(C(F)(F)F)c2)c2ccccc2C1=O ?
KB-3-1 tox: inactive; HepG2 viability: -1.9%; ATXN2 expr inh: 12.4%; S2 tox: inactive; TGFb inhibitor: -1.6%; KB-V1 MDR tox: inactive

How did COc1ccc(C2=NN(C(=O)CSc3ncccn3)C(c3ccc(C)cc3)C2)cc1 (stereo not given) do in these assays?
KB-3-1 tox: inactive; HepG2 viability: -23.0%; ATXN2 expr inh: -8.7%; S2 tox: inactive; TGFb inhibitor: inconclusive; KB-V1 MDR tox: 23.1µM*

How did CCCCn1c(=O)[nH]c(=O)c2c1nc(COC(=O)c1c(C)noc1C)n2CCC do in these assays?
KB-3-1 tox: inactive; HepG2 viability: 0.1%; ATXN2 expr inh: 1.0%; S2 tox: inactive; TGFb inhibitor: 0.3%; KB-V1 MDR tox: 4.11µM*

How did C#CCNC(=O)C[C@@H]1C[C@@]2(C(=O)OCC)CCC=C2N(Cc2cccc3ccccc23)C1=O do in these assays?
KB-3-1 tox: inactive; ATXN2 expr inh: 2.8%; S2 tox: inactive; KB-V1 MDR tox: inconclusive

How did NCCCn1c(C(=O)c2ccc(Cl)cc2)c2ccc([N+](=O)[O-])cc2[n+]1[O-] do in these assays?
KB-3-1 tox: inactive; HepG2 viability: -31.9%; ATXN2 expr inh: inconclusive; S2 tox: inconclusive; TGFb inhibitor: 10µM*; KB-V1 MDR tox: inactive

Results for Cc1ccc2nc(SCC(=O)Nc3cccc([N+](=O)[O-])c3)[nH]c2c1 ?
KB-3-1 tox: inactive; HepG2 viability: -22.6%; ATXN2 expr inh: -15.4%; S2 tox: inactive; TGFb inhibitor: inconclusive; KB-V1 MDR tox: 14.6µM*

How did CCn1c(CN2CCOCC2)nc2cc(NC(=O)c3cc(OC)c(OC)c(OC)c3)ccc21 do in these assays?
KB-3-1 tox: inactive; HepG2 viability: -14.6%; ATXN2 expr inh: 7.6%; S2 tox: inactive; TGFb inhibitor: -14.1%; KB-V1 MDR tox: inactive

How did CCOc1ccc(OCc2cccc(C(=O)N3CCCC3)c2)cc1 do in these assays?
KB-3-1 tox: inactive; HepG2 viability: 0.5%; ATXN2 expr inh: 7.94µM*; S2 tox: inactive; TGFb inhibitor: -13.8%; KB-V1 MDR tox: inconclusive

How did O=C1c2ccccc2C(=O)c2[nH]cnc21 do in these assays?
KB-3-1 tox: inactive; HepG2 viability: 5.3%; S2 tox: inconclusive; TGFb inhibitor: inconclusive; KB-V1 MDR tox: inactive

How did CCOC(=O)C1=C(C)NC(=S)NC1c1ccc(-c2ccc(Cl)cc2)o1 (stereo not given) do in these assays?
KB-3-1 tox: inconclusive; HepG2 viability: -5.0%; ATXN2 expr inh: -38.8%; S2 tox: inconclusive; TGFb inhibitor: inconclusive; KB-V1 MDR tox: 8.2µM*

How did COc1cccc(CNC(=O)[C@@H]2CCCN2C(=O)[C@H]2CCCCN2C(=O)c2ccccc2)c1 do in these assays?
KB-3-1 tox: inactive; ATXN2 expr inh: 0.9%; S2 tox: inactive; KB-V1 MDR tox: inactive

What do the screens show for `Cc1ccc(C)c(CN2C(=O)c3ccccc3S(=O)(=O)c3ccc(C(=O)Nc4cc(F)ccc4F)cc32)c1`?
KB-3-1 tox: inactive; HepG2 viability: -42.1%; ATXN2 expr inh: 10.9%; S2 tox: inactive; TGFb inhibitor: -9.3%; KB-V1 MDR tox: inactive
